# Results filed as inconclusive are left out. The source made the active and inactive calls. Calls follow the shape of the dose curve; as a rule, active = well fitted inhibition curve with a large enough effect in the signal ratio in the repeat runs (not every such curve was filed as active); inconclusive = weak or mixed curves, or effect the other way; inactive = no such curve, though single readings can be large or run the other way; the % refers to the signal ratio.
# Target: Estrogen receptor beta (Homo sapiens) (UniProt Q92731)
# Sequence (Q92731 whole entry, looked up): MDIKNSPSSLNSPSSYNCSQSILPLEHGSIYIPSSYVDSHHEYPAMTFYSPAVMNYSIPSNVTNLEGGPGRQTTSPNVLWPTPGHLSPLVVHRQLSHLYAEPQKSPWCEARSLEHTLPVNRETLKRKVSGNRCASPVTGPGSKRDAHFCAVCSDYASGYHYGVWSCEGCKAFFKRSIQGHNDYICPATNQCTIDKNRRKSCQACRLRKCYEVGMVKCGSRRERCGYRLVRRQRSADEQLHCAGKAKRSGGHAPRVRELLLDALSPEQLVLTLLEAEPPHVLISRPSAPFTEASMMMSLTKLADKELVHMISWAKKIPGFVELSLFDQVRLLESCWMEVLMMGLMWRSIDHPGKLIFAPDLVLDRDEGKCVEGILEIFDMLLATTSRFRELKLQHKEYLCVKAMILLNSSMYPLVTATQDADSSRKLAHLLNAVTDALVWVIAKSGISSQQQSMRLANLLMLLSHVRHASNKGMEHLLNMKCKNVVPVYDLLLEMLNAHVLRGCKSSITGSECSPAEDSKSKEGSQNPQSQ
# Assay: qHTS assay to identify small molecule antagonists of the estrogen receptor beta (ER-beta) signaling pathway (AID 1259378)
# Details: ER-beta-UAS-bla HEK293T, beta-lactamase FRET ratio, 16 h; series mostly up to 92.4 µM
# Source text: National Center for Advancing Translational Sciences [NCATS]
# NIH Chemical Genomics Center [NCGC]
# U.S. Environmental Protection Agency [EPA]
# National Institutes of Environmental Health Sciences [NIEHS]
# National Toxicology Program [NTP]
# U.S. Food and Drug Administration [FDA]
# Estrogen receptor (ER), a nuclear hormone receptor, plays an important role in development, metabolic homeostasis and reproduction. Two subtypes of ER, ER-alpha and ER-beta, have similar expression patterns with some uniqueness in both types. Endocrine disrupting chemicals (EDCs) and their interactions with steroid hormone receptors like ER causes disruption of normal endocrine function. To identify the compounds that inhibit ER signaling, an ER-beta-UAS-bla GripTite cell line (Life Technologies, Madison, WI, USA) containing a beta-lactamase reporter gene under the control of an UAS response element was used to screen Tox21 10K compound library.
# Tox21 Assay Protocol Summary:
# ER-beta-UAS-bla HEK293T cells were dispensed at 2,000 cells/4 uL of assay medium containing 2% charcoal stripped FBS per well into black wall/clear-bottom 1536-well plates using a Multidrop Combi (ThermoFisher Scientific, Waltham, MA) dispenser. After the assay plates were incubated at a 37C and 5% CO2 for 6 hr, 23 nL of compounds dissolved in DMSO, positive controls or DMSO only was transferred to the assay plate by a Pintool station (Kalypsys, San Diego, CA), followed by addition of 1 uL (1nM as final concentration) of 17-beta-estradiol (E2) in assay medium using a BioRAPTR FRD (Flying Reagent Dispenser, Aurora Discovery, San Diego, CA). The plates were incubated at 37C and 5% CO2 for 16 hr. Then 1 uL of LiveBLAzerTM B/G FRET substrate was added using a Flying Reagent Dispenser, the plates were incubated at room temperature for 2 hours, and fluorescence intensity was measured by an Envision plate reader (PerkinElmer, Shelton, CT).
row,Compound,outcome
1,C=CCOCC(CO)(COCC=C)COCC=C,inactive
2,COc1ccc(/C=N/NC(=O)c2ccncc2)cc1OC,inactive
3,NC(=O)NC(=O)Cc1ccccc1,inactive
4,CCCCCCCCCCCCCCCCCCN(C)C,inactive
5,CC1=CC[C@H](CC=O)C1(C)C,inactive
6,CC1(N)CCC(C(C)(C)N)CC1 (stereo not given),inactive
7,CCN(Cc1cccc(S(=O)(=O)O)c1)c1ccccc1,inactive
8,NC(=O)NNC(N)=O,inactive
9,O=C1NC2NC(=O)NC2N1 (stereo not given),inactive
10,CCOC(=O)C(=O)c1csc(NC=O)n1,inactive
11,COCCOCCOCCOC,inactive
12,CCCCCC1CCCC(=O)O1 (stereo not given),inactive
13,O=C(c1ccc2c(c1)C(=O)OC2=O)c1ccc2c(c1)C(=O)OC2=O,inactive
14,CCOC(=O)CCc1ccccc1,inactive
15,NS(=O)(=O)c1cc2c(cc1Cl)NC(C(Cl)Cl)NS2(=O)=O (stereo not given),inactive
16,C=CCOc1c(Br)cc(C(C)(C)c2cc(Br)c(OCC=C)c(Br)c2)cc1Br,inactive
17,CCOC(=O)CCCCCCCCC(=O)OCC,inactive
18,Cc1ccc(S(=O)(=O)NC(=O)NC2CCCCCCC2)cc1,inactive
19,CC(C)(C)c1ccc(C=O)cc1,inactive
20,O=[Si]=O,inactive

row,Compound,outcome
1,Nc1ccc(C(=O)OCC(O)CO)cc1 (stereo not given),inactive
2,Nc1ccc(S(=O)(=O)Nc2ccccn2)cc1,inactive
3,CCOC(=O)C(C)(C)C,inactive
4,CCOc1ccc(NC(=O)OC(C)C)cc1OCC,inactive
5,CCCCCCCC[Si](OCC)(OCC)OCC,inactive
6,CC(C)COC(=O)/C=C/c1ccccc1,inactive
7,CCCCCCCCCCC,inactive
8,Cc1cc(O)c2c(c1)C(=O)c1cccc(O)c1C2=O,inactive
9,CC(C)CCC(=O)CCC(C)C,inactive
10,CCCCOC(=O)[C@@H](C)Oc1ccc(Oc2ccc(C(F)(F)F)cn2)cc1,inactive
11,CC(CC(=O)O)CC(C)(C)C (stereo not given),inactive
12,CC(C)SCc1ccco1,inactive
13,CCN(CCC#N)c1ccccc1,inactive
14,CCNC(=O)/C=C/c1cccc(Br)c1,inactive
15,CO/N=C(/C(=O)N[C@@H]1C(=O)N2C(C(=O)O)=C(Cn3nnc(C)n3)CS[C@H]12)c1csc(N)n1,inactive
16,Cc1ccccc1N1CCN(CCc2nnc3n2CCCC3)CC1,inactive
17,CNC(=O)NC,inactive
18,CCCCC(CC)COC(=O)c1ccccc1 (stereo not given),inactive
19,CCCC(C)CC (stereo not given),inactive
20,O=S(=O)(O)SSS(=O)(=O)O,inactive
